“And” between values parts separate entries of the source, which are not always exact repeats. Identical values can stand only once.
Test: binders of probe aFGF2 on microarray, primary screen, stem cell growth factor project, biochemical, small-molecule microarray, fluorescence 635/667 (AID 1067);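 note: measures binding of biotinylated aFGF2 protein to printed compounds on slides; z-score merges feature fluorescence and signal-to-noise across triplicate slides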
Conditions: higher = more signal
For `C=CCN1C(=O)[C@]2(O[C@H](CCn3cc(CCO)nn3)[C@@H]([Si](C)(C)c3ccc(OC)cc3)[C@@H]2C)c2cc(N3C(=O)c4cccc5cccc3c45)ccc21`, the composite z-score was -0.0069 and -0.0563.
For `COC(=O)[C@@]1(Cc2ccc(F)cc2)[C@H]2c3cc(C(=O)N4CCCC4)n(Cc4c(CO)[nH]cc(C)c4=O)c3C[C@H]2CN1C(=O)c1ccccc1`, the composite z-score was 0.775 and -0.0485.
For `C=CCN(CCCCC)C(=O)C1N(c2c(Cl)cccc2CO)C(=O)C2C(C(=O)O)C3C=CC21O3` (stereo not drawn), the composite z-score was -0.283 and -0.216.
With `C=CCN(C(=O)C1N(c2c(Cl)cccc2CO)C(=O)C2C(C(=O)O)C3C=CC21O3)C(C)(C)C` (stereo not drawn) the composite z-score was -0.238 and -0.0459.
In the case of `COC(=O)[C@@]1(Cc2ccc(OC)cc2)[C@H]2c3cc(C(=O)N(C)C)n(Cc4ccc(O)c(OC)c4)c3C[C@H]2CN1C(=O)c1ccccc1`, the composite z-score is reported as -0.169 and 0.176.
With `C=CCN(C(=O)C1N(C(C)(C)CO)C(=O)C2C(C(=O)O)C3C=CC21O3)c1ccc(OC)cc1` (stereo not drawn) the composite z-score was -0.237 and -0.195.
With `C[N+](C)(C)CCCCNC(=O)[C@@H]1C[C@@H]2C(=O)N[C@@H](CCCC[N+](C)(C)C)C(=O)N2[C@@H]1c1cccc(OCCO)c1` the composite z-score was -0.0909 and -0.0573.
For `CCCC[C@@H]1CN2[C@@H](CC[C@@H](C)[C@@H]2c2ccc(Br)cc2)C(=O)O1`, the composite z-score was -0.111 and -0.0736.
Compound `CCN1C(=O)[C@H]2[C@H]3[C@H](O)[C@H](O)CC(=NOC)[C@@H]3CC[C@H]2C1=O` has a composite z-score of -0.1.
For `C=C[C@H](OC)[C@@H](O)c1ccc(OCCO)cc1`, the composite z-score was -0.219 and -0.121.
With `COC(=O)C1=C(C)N(Cc2ccccc2)[C@]23O[C@](C(=O)OC)(C(=O)N2[C@@H]1c1ccccc1)[C@@H](c1ccccc1)[C@@H]3C(=O)c1ccccc1` the composite z-score was -0.0716 and -0.0931.
For `CCOC(=O)[C@@H]1CC=C2CC1C(=O)N1CCC[C@@H]1[C@H]2O[Si](C)(C)C(C)(C)C` (stereo partly drawn), the composite z-score was -0.157 and -0.282.
In the case of `CCOC(=O)[C@@H]1CC2O[C@]23C[C@@H]1C(=O)N1CCC[C@@H]1[C@H]3O[Si](C)(C)C(C)(C)C` (stereo partly drawn), the composite z-score is reported as -0.238 and -0.0048.
With `Cc1ccc(S(=O)(=O)OC[C@@H]2CN3[C@@H](CC[C@@H](C)[C@@H]3c3ccc(Br)cc3)C(=O)O2)cc1` the composite z-score was -0.0502 and 0.0062.
In the case of `COC(=O)C1=C(C)N(Cc2ccccc2)[C@]23O[C@](C(=O)OC)(C(=O)N2[C@@H]1c1ccccc1)[C@H]1C(=O)N(c2ccccc2)C(=O)[C@H]13`, the composite z-score is reported as -0.0747 and 0.41.
For `CCOC(=O)c1ccc(NC(=O)O[C@H]2[C@H](OC(=O)Nc3ccccc3)[C@H](OC(=O)Nc3ccccc3)[C@@H](OC)O[C@@H]2CO)cc1`, the composite z-score was 0.171 and 0.0495.
With `C[N+](C)(C)CCCCCCNC(=O)[C@H]1C[C@H]2C(=O)N[C@@H](CCCC[N+](C)(C)C)C(=O)N2[C@H]1c1ccc(O)cc1` the composite z-score was -0.106 and -0.158.
In the case of `Cc1ccc(S(=O)(=O)N[C@@H]2COC(=O)CC=C[C@@H](C)[C@@H]3C=C[C@H](O)[C@@H](COC(=O)CC=C[C@H]2C)O3)cc1`, the composite z-score is reported as -0.131 and -0.175.
`CCCNC(=O)OC[C@H]1O[C@H](CCON=C(C)CCC(=O)OC[C@H]2O[C@H](C#Cc3ccccc3)C=C[C@@H]2Oc2ccc(C)cc2)C=C[C@@H]1Oc1ccc(OC)cc1` showed a composite z-score of -0.124.
In the case of `C=CCN(CCCC)C(=O)C1N(C(C)(C)CO)C(=O)C2C(C(=O)O)C3C=CC21O3` (stereo not drawn), the composite z-score is reported as -0.249 and -0.252.
In the case of `C=C[C@@H](C)[C@H](O)c1ccc(O)c2ccccc12`, the composite z-score is reported as -0.182 and -0.24.
With `C=CCN(Cc1ccccc1)C(=O)C1N(C(C)(C)CO)C(=O)C2C(C(=O)O)C3C=CC21O3` (stereo not drawn) the composite z-score was -0.206 and 0.511.
`C=CC[C@H](O)c1ccc(OCCO)cc1` gave a composite z-score of -0.153.
With `C=CCN(C(=O)C(c1cccs1)N(C(=O)/C=C\C(=O)O)c1ccc(CCO)cc1)c1ccc(OC)cc1` (stereo not drawn) the composite z-score was -0.236 and -0.312.
For `C=CC[C@@H](O)c1ccc(OCCO)cc1`, the composite z-score was -0.0908 and -0.279.
With `C=CCN(C(=O)C1N(CCCCCCO)C(=O)C2C(C(=O)O)C3C=CC21O3)c1ccc(OC)cc1` (stereo not drawn) the composite z-score was -0.241 and -0.18.
With `COC(=O)C1=C(C)N(Cc2ccccc2)C2=C(C(=O)c3ccccc3)[C@H](c3ccccc3)[C@@](O)(C(=O)OC)C(=O)N2[C@@H]1c1ccccc1` the composite z-score was -0.0759 and -0.0691.
In the case of `Cc1ccc(S(=O)(=O)N[C@H]2COC(=O)[C@@H](C)COC(=O)[C@H](C)NC(=O)CC=C[C@H]2C)cc1`, the composite z-score is reported as -0.116.

Source: PubChem BioAssay
